L major viab: Leishmania major promastigote growth inhibition, primary screen | Leishmania major promastigotes, resazurin fluorescence viability | inhibition, % at 10 µM | 200,000 compounds, 9% hits | AID 1063, 2008; in the data active means inhibition above about 50%;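 further: promastigotes grown with compound for 44 hours at 28 °C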
WT yeast gro inh: growth inhibition of WT strain, primary screen, mitochondrial fusion inhibitor project, WT and mutant strains, chemical genetic. inhibition, % at 10 µM. 190,000 compounds, 2.1% hits. mitochondrial fusion phenotypic screen; in the data active means inhibition above about 58%; tested in S. cerevisiae
m-calpain inh: inhibitors of pig calpain II, primary screen, biochemical, fluorogenic peptide substrate, 1536-well. inhibition, % at 16 µM. 220,000 compounds, 0.37% hits. purified calpain II, 30 min;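 active means inhibition above about 50%, limit read from the data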
ROMK primary: ROMK potassium channel modulators, primary screen, cell-based, thallium flux, MLSMR library; ATP-sensitive inward rectifier potassium channel 1 (Homo sapiens), P48048; Tet-inducible ROMK, thallium flux fluorescence; actives lie on both sides; B-score at 10 µM; 130,000 compounds, 2% hits; AID 1918, 2009;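 active means signal ratio slope over the read window, or its plate-corrected B-score, at least 3 SD from the plate mean, either direction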;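 further: B-score of the F/F0 ratio slope over 7 to 12 s after thallium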
Target sequence (P48048 whole entry, looked up): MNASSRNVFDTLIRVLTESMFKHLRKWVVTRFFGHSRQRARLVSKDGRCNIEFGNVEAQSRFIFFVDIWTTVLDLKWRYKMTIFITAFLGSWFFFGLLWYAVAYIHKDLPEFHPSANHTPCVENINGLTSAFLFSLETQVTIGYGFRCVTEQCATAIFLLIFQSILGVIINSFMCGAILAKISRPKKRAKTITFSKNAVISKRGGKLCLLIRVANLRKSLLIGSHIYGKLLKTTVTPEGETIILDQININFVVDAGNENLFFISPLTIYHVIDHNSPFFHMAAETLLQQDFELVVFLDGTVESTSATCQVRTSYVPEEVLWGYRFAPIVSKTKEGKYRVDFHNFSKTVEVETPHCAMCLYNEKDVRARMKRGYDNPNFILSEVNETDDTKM
KCC2 mod: KCC2 cotransporter modulators, thallium flux, primary screen, cell-based, HEK293 KCC2, FluoZin-2 fluorescence, MLSMR | Solute carrier family 12 member 5 (Homo sapiens), Q9H2X9 | KCC2 cells, thallium flux FluoZin-2 fluorescence | B-score of Tl+ flux slope (higher = more flux/activation; lower = inhibition) at 10 µM | 190,000 compounds, 2.2% hits;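 active means thallium flux slope and its plate-corrected score both differing from the plate sample mean at a set confidence after two filtering rounds, in either direction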;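 further: slope of fluorescence scaled to starting intensity during 10 to 20 s after thallium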
An asterisk follows results filed as active; i = inactive; . = no result shown. This is a sample that favours compounds with a hit; in the whole collection about 12% have one here.

SMILES	L major viab	WT yeast gro inh	m-calpain inh	ROMK primary	KCC2 mod
Cc1ccc(-c2nc3ccc(Cl)cc3n2OC(C)C(=O)O)cc1 (stereo not drawn)	3.0	-6.3	6.9	1.77	-0.435
N/C(=N\OC(=O)c1ccco1)c1cccc(Br)c1	5.2	26.3	-26.7	-0.214	0.574
O=C(Cn1c(=O)c2c(ncn2Cc2ccccc2)n(Cc2ccccc2)c1=O)N1CCc2ccccc21	100.1*	26.0	-15.7	.	.
Brc1cc(Cc2nnc(-c3ccccc3)o2)c(Br)s1	.	.	29.7	.	-0.698
COc1ccc(OC)c(N(CC(=O)N2CCC(C)CC2)S(=O)(=O)c2ccc(OC)c(OC)c2)c1	1.7	-6.9	-18.9	.	0.84
Cc1ccc(NC(=S)NC2CC3CCCC(C2)N3Cc2ccco2)cc1 (stereo not drawn)	90.5*	7.8	30.3	-0.964	-1.13
Cc1c(Cl)cccc1NC(=S)N(Cc1cccs1)C1CCCC1	22.4	67.0*	28.1	0.945	0.033
CCCc1nn(C)c(C(=O)Nc2ccc(C(C)(C)C)cc2)c1Cl	1.6	62.6*	32.0	.	-0.285
Cc1ccc(Cl)cc1N1CCN(C(=S)NCCc2ccccc2)CC1	0.5	66.2*	4.1	-1.53	0.0736
Cc1cc(OCCCCCn2ccnc2)cc(C)c1Cl	98.6*	46.8	33.1	-0.152	1.03
CC(NC(=O)C12CC3CC(CC(C3)C1)C2)C(=O)N/N=C/C1=C(N2CCOCC2)C(=C\c2cccc([N+](=O)[O-])c2)/CC1 (stereo not drawn)	97.8*	11.6	-111.3	.	1.91
O=C1/C(=C/c2cccnc2)SC(=S)N1Nc1ccccc1	.	.	11.6	.	-1.47
COc1ccc(NC(=O)CCN2C(=O)C3C4CCC(C4)C3C2=O)cc1 (stereo not drawn)	56.8*	3.1	15.7	.	0.712
CN1CCN(CCCN(Cc2ccco2)C(=S)Nc2ccc(Cl)cc2)CC1	1.1	8.9	17.4	-0.246	-0.0107
OCCN1CCN(C(=S)NCCc2ccccc2)CC1	2.8	3.5	-20.8	.	0.538
Cc1ccnc(NC(=O)/C=C/c2cccs2)c1	-10.3	5.3	19.4	.	1.59
c1ccc2[nH]c3cc4ncnc4cc3nc2c1	98.6*	-9.4	-22.3	.	i
COc1ccc(N(CC(=O)Nc2cc(OC)ccc2OC)S(C)(=O)=O)cc1	-2.4	-18.0	-5.7	.	0.504
O=C(O)CCS(=O)(=O)c1ccccc1Cl	-4.8	-3.4	-17.1	1.48	-0.591
COc1ccc(/C=C/C(=O)c2ccc(Cl)s2)cc1O	91.6*	-3.6	11.6	.	0.0752
Cc1ccccc1-c1ncc(CN2CCN(C3CCCCC3)C(CCO)C2)cn1 (stereo not drawn)	56.0*	-11.9	0.9	0.00254	.
N=C1/C(=C\c2ccc(-c3cccc(Cl)c3)o2)C(=O)N=C2SC=C(c3ccccc3)N12	-3.3	0.5	-54.3	.	0.396
Cc1cc(SCC(=O)Nc2cccc(S(=O)(=O)N3CCOCC3)c2)nc2ccccc12	40.0	21.4	-5.0	.	-1.43
CCOC(=O)c1sc(NC(=O)CCCn2nc([N+](=O)[O-])c(Cl)c2C)c(C(=O)OCC)c1C	7.5	6.3	25.1	-0.0232	-0.137
O=C(/C=C/c1ccc(N2CCCCC2)c([N+](=O)[O-])c1)c1ccc(O)cc1	99.9*	91.0*	-17.8	0.346	-0.577
SMILES	L major viab	WT yeast gro inh	m-calpain inh	ROMK primary	KCC2 mod
CC(NC(=O)COc1ccc(N(C)S(=O)(=O)c2ccccc2)cc1)c1ccccc1 (stereo not drawn)	22.4	-8.8	8.2	-0.152	-0.989
Cc1cc(Cl)ccc1OCC(=O)NCCCn1ccnc1	-1.4	15.9	22.0	0.744	0.954
COc1ccc(-c2cc(C(=O)N/N=C/c3sccc3C)c3ccccc3n2)c(OC)c1	78.6*	19.9	i	-1.59	0.563
COC(=O)c1ccccc1N/C=C/C(=O)c1ccc(Br)cc1	73.4*	36.1	23.3	-0.158	-0.0683
CN1C(=O)CS/C1=N\NC(=O)COc1cccc2cccnc12	2.3	-1.6	-16.8	0.246	0.6
Cc1cc2nc(-c3ccccn3)c(-c3ccccn3)nc2cc1C	.	.	-8.7	.	-1.05
CN(C)CCNC(=O)c1ccc(CS(=O)(=O)c2ccc(Br)cc2)o1	77.4*	12.3	.	.	0.453
O=C1CC(N(CCc2ccccc2)C(=S)Nc2ccccc2)C(=O)N1c1ccc(Br)cc1 (stereo not drawn)	36.6	69.5*	-9.6	.	-0.329
Fc1cnc(N2CCOCC2)nc1N1CCc2ccccc21	6.1	50.1	5.2	-2.8*	-3.26*
O=c1c2c(nc(NCCO)n1CC1CCCCC1)-c1ccccc1CC21CCCC1	90.6*	68.6*	-303.6	-0.465	.
Cc1ccnc(NS(=O)(=O)c2ccc(NC(=O)CSc3nc(-c4ccccc4)cc(=O)[nH]3)cc2)n1	93.7*	-9.8	-12.4	-0.267	0.0829
CC(C)CN(CCC(=O)O)CC(C)C	-3.7	2.8	-24.2	.	.
O=C(NCc1ccco1)c1ccc(Cl)c(S(=O)(=O)N2CCc3ccccc32)c1	41.9	39.1	32.3	.	-0.527
Cc1cc(C(=O)C(C)Sc2cccc[n+]2[O-])c(C)n1-c1ccc(Cl)cc1 (stereo not drawn)	96.6*	-15.4	-14.1	-0.405	0.457
CC(=O)N1CCc2ccccc2C1CC(=O)O (stereo not drawn)	-1.9	3.7	5.1	-0.31	0.404
COc1ccc(C2=Nc3cccc4cccc(c34)N2)cc1	9.6	65.7*	-13.8	.	-0.942
CC(=O)NCCc1c[nH]c2ccc(OCC(O)CNC(C)(C)C)cc12 (stereo not drawn)	.	.	-0.9	.	-0.478
CC(C)(C)c1ccc(C(=O)NCC(=O)OCC(=O)Nc2ccc3c(c2)OCCO3)cc1	50.0	-11.4	6.6	-0.375	0.754
Cc1ccc(-c2cc(C(=O)N/N=C/c3c(C)nn(C)c3C)c3ccccc3n2)cc1C	81.7*	11.4	-210.6	1.89	0.0837
Cn1c(C(=O)O)ccc1S(=O)(=O)N1CCCCCC1	.	.	2.7	.	0.0543
COc1cc(NC(=O)C2CCCO2)c(OC)cc1Cl (stereo not drawn)	-4.9	-7.5	-5.5	.	0.106
O=C(Nc1nnc(-c2ccco2)o1)c1ccc2ccccc2c1	68.9*	51.6	17.8	0.834	38.5*
Cn1cc(C(=O)c2ccc(Cl)cc2Cl)cc1C(=O)N/N=C(\N)COc1ccc(Cl)cc1	.	.	-65.8	.	.
O=C1OC(c2cccc([N+](=O)[O-])c2)C2(CCCC2)C(=O)C12CCCCC2 (stereo not drawn)	5.2	51.3	52.9*	0.321	0.0336
NC(=O)[C@H]1CC2(CC(c3cccc(NC(=O)COc4ccc(Cl)cc4)c3)=NO2)CN1C(=O)Cc1ccc([N+](=O)[O-])cc1 (stereo partly drawn)	.	.	-79.9	.	0.0558
SMILES	L major viab	WT yeast gro inh	m-calpain inh	ROMK primary	KCC2 mod
O=C(O)c1ccc(N2C(=O)CC(SC(=NCc3ccc4c(c3)OCO4)Nc3ccc(F)cc3)C2=O)cc1 (stereo not drawn)	7.8	1.1	-26.6	0.254	0.0595
O=C(Nc1ccc(S(=O)(=O)Nc2nccs2)cc1)C1=NN(c2ccccc2)C(=O)CC1	.	.	9.3	.	.
CN1CCN(S(=O)(=O)c2cccc(C(=O)N(c3ccccn3)C3CCCCC3)c2)CC1	-5.3	12.0	1.6	-0.446	.
C=CCc1cc(Cl)ccc1OCCNCCCOC	99.5*	-0.6	-2.2	-1.69	-0.00414
CCNS(=O)(=O)c1ccc(C(=O)Nc2ccccc2)cc1	-5.0	11.6	-2.2	-0.0763	0.0131
CC(C)c1nc(=S)c2ccccc2[nH]1	-9.1	-3.0	-12.2	.	18.9*

From PubChem BioAssay
